Measured values as given in PubChem BioAssay AID687001 (Broad Institute, 2013).
Measured potencies and affinities stand elsewhere. A number with no mark means an inactive call.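 The calls were made as follows: active = signal-lowering compounds whose fitted half-maximal concentration is at or below twice the top tested dose in every run; inconclusive = runs disagree, flat 30 to 70% inhibition, or poor curve fit; inactive = the rest.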

The molecules below were run against Protein S100-A4 (Homo sapiens) (UniProt P26447) (assay: S100A4-myosin IIA binding inhibitor potency, dose response, biochemical, fluorescence polarization, cherry-picked hits (AID 687001;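 also: 0% = DMSO neutral control wells and -100% = TFP positive control wells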)). Details: FP, S100A4/TAMRA-myosin IIA peptide binding; series mostly up to 11 µM; activity change, negative = inhibition: at the top concentration.
Protein S100-A4 (Homo sapiens), sequence (P26447 whole entry, looked up): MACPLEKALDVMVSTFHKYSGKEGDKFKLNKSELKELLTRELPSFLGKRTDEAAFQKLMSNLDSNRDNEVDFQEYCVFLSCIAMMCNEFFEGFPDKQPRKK

Compound	activity change, negative = inhibition
O=C(CSc1ccc(Cl)cc1)NC1CC1	-3.42%
C[C@H]1CN([C@@H](C)CO)C(=O)c2cc(NC(=O)NC3CCCCC3)ccc2O[C@@H]1CN(C)Cc1ccc(C(=O)O)cc1	-1.93%
O=C(OCC(=O)N1CCCC1=O)c1ccc(Cl)cc1[N+](=O)[O-]	0.43%
O=C(Nc1ccc2c(c1)CN(Cc1ccco1)CC2)C1CCCO1 (centres undefined)	8.73%
Cc1cc(C)cc(OCC(=O)OCC(=O)N2CCc3ccccc32)c1	4.97%
C[C@H](CO)N1C[C@H](C)[C@@H](CN(C)CC2CC2)OCc2cnnn2CCCC1=O	-5.11%
COc1cccc(-c2ccc3n(c2=O)C[C@H]2[C@H](CO)[C@@H](C(=O)N4CCOCC4)N[C@@H]32)c1	4.2%
Cc1ccc(S(=O)(=O)N(C)C[C@H]2OCCCC[C@H](C)Oc3ccc(NS(=O)(=O)c4ccccc4)cc3C(=O)N([C@H](C)CO)C[C@@H]2C)cc1	24.1%
CN(C)CC(=O)N1CC2(C1)[C@@H](c1ccccc1)[C@@H](CO)N2S(C)(=O)=O	1.25%
CCCN(CC(=O)Nc1ccccc1C)C(=O)C1CC(=O)N(c2cccc(C)c2C)C1 (centres undefined)	-1.18%
Cc1ccc(S(=O)(=O)N(C)C[C@H]2OCCCC[C@@H](C)Oc3ccc(NS(=O)(=O)c4c(C)noc4C)cc3C(=O)N([C@@H](C)CO)C[C@H]2C)cc1	33.5%
C[C@@H]1CN([C@@H](C)CO)C(=O)c2cccc(NC(=O)C3CCOCC3)c2O[C@@H]1CN(C)Cc1ccc(C(=O)Nc2ccccc2N)cc1	20.1%
Cc1ccc(NC(=S)N(C)C)cc1C	-3.01%
CCCc1cn(CC[C@@H]2CC[C@H](NC(=O)C3CCCC3)[C@H](CO)O2)nn1	-4.03%
